# Screening results as filed in PubChem BioAssay.
# PfHsp90 set2: reduces growth (ATP signal) of yeast expressing P. falciparum Hsp90. 310,000 compounds, 0.32% hits. S. cerevisiae expressing PfHsp90, BacTiter-Glo ATP, 48 h; yeast lacking PDR1 and PDR3 efflux regulators. AID 504621. inhibition, % at 9.4 µM;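 active = every replicate shows inhibition above about 80%, whatever the replicate mean, limit read from the data; inconclusive = mean inhibition reaches the set limit but some replicate falls short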;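 note: 0% = DMSO neutral controls and 100% = 20 µM radicicol positive controls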
# Vif imaging: blocks HIV Vif function | HEK293T cells, Vif self-association by quenched fluorescence, imaging, 24 h | inhibition, % at 7.49 µM | 340,000 compounds, 0.35% hits | AID 602346; in the data active = inhibition above about 50%, passing the limit was not always enough; inconclusive = no clear call, values can overlap the other calls; inactive = below about 31%
# Wnt bcat act: Wnt/beta-catenin pathway activation; activation, % at 9.35 µM; Wnt/beta-catenin reporter cell assay, activator, plate reader; 300,000 compounds, 1.2% hits; in the data active = activation above about 30%, passing the limit was not always enough; inconclusive = no clear call, values can overlap the other calls;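 note: 0% = neutral control wells and 100% = positive control wells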
# MITF act: activators of MITF-driven TRPM1 promoter activity in SK-MEL-5 cells; SK-MEL-5 TRPM1-promoter luciferase, 24 h; % of positive control, neutral wells = 0; activation, % at 12.5 µM; 300,000 compounds, 0.75% hits; AID 588334;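 active = mean activation of at least 80% with every replicate also reaching 80%; inconclusive = mean reaches 80% but some replicate falls short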;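 note: 0% = neutral control wells and 100% = parthenolide positive control wells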
# N-glyco inh: N-linked glycosylation inhibition; D54 ERlucT glycosylation luciferase reporter, 24 h; percent of 100 nM tunicamycin response; reporter increase, % at 12.5 µM; 360,000 compounds, 0.23% hits;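 active = mean luciferase reporter signal, scaled so untreated is 0 and the glycosylation-blocking control 100, at or above a set limit in every replicate; inconclusive = mean reaches the limit but not every replicate does; inactive = mean below the limit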;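 note: luciferase carries N-glycosylation sites so blocking glycosylation raises the light; 0% = median of neutral control wells and 100% = median of 100 nM tunicamycin wells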
# esBAF inh: blocks esBAF chromatin remodeling in mouse ES cells; reporter increase, % at 12.5 µM; AID 602393; Bmi1-luciferase knock-in reporter, 24 h; 100% = twice the neutral-well signal; 350,000 compounds, 2% hits; in the data active = activation above about 40%; inconclusive = no clear call, values can overlap the other calls;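 note: 0% = median of the plate's neutral control wells and 100% = double that signal; a rise in the Bmi1 reporter signal indicates esBAF inhibition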
# * = called active by the depositor; ? = inconclusive; · = no result given. Sampled rows, rich in hits. Any-hit rate of the full collection: about 3%.
SMILES,PfHsp90 set2,Vif imaging,Wnt bcat act,MITF act,N-glyco inh,esBAF inh
O=C(Nc1ccc(Cl)cc1)N1CCN(c2ccc3nnc(-c4ccc(F)cc4)n3n2)CC1,2.7,-4.9,·,0.4,99.7*,-5.1
c1csc(-c2cn3ccc4ccccc4c3n2)c1,-30.1,8.9,23.2,17.3,-1.9,72.2*
O=C(CCNC(=O)c1ccccc1Cl)Nc1nc(-c2ccccc2Cl)cs1,2.5,-5.7,4.9,6.1,1.0,55.1*
c1ccc(-c2nc(-c3cccs3)[nH]c2-c2ccccc2)cc1,7.5,-1.1,-1.4,-8.2,1.1,·
C/C(=N/NC(=O)c1cc2ccccc2cc1O)C1C(=O)c2ccccc2C1=O,-21.3,5.3,-3.0,-4.8,1.0,50.5*
CN(C(=O)CSc1ncnc2ccccc12)C1CCCCC1,-7.3,-1.7,23.6,103.6*,-1.9,85.5*
CC(C)C#Cc1cnc2c(c1)C(=O)N([C@H](C)CO)C[C@@H](C)[C@H](CN(C)C(=O)CN1CCOCC1)O2,·,·,·,·,·,-0.3
Oc1cccc2cc(Nc3ccccc3)cnc12,·,·,-9.0,·,-12.9,-38.9
NNC(=O)c1oc2nc(-c3cccs3)cc(-c3ccco3)c2c1N,18.0,-4.9,7.0,2.0,50.7*,1.2
COc1ccc(-c2ccc(SCC(=O)NC3CCCCC3)nn2)cc1,-7.4,17.3,19.7,35.0,-5.3,15.9
COC(=O)C1CCCCN1C(=O)c1ccc2oc(Cc3ccccc3)nc2c1 (stereo not given),29.4,-3.7,22.7,107.9*,-0.8,?
O=C(N/N=C/c1ccc(Cl)c([N+](=O)[O-])c1)c1cc(-c2ccc3c4c(cccc24)CC3)n[nH]1,-42.7,-6.7,-3.7,-54.8,19.1,-6.7
CCCn1c(N)c(C(=O)CN(C)CC(=O)Nc2cccc(F)c2)c(=O)[nH]c1=O,·,-2.4,-0.7,-4.9,1.7,5.5
CCOc1ccc(/C=N/Nc2nc(=O)[nH]nc2C)cc1OC,·,-18.1,7.5,59.2,0.7,12.9
Cc1c(C)c2ccc(OC(C)C(=O)N3CC[C@@]4(O)CCCC[C@H]4C3)cc2oc1=O (stereo not given in full),-31.9,-1.5,0.2,2.2,1.1,8.6
CN(CC(=O)Nc1cccc(F)c1)C(=O)c1cn2ccccc2n1,33.0,4.6,-5.8,-5.5,0.8,-4.8
O=C1N/C(=N\S(=O)(=O)Cc2ccccc2)S/C1=C/c1cccc([N+](=O)[O-])c1,13.9,-12.0,1.1,-19.3,-0.5,-1.3
Cc1cc(C)nc(NNC2=CC(=[N+]3CCCC3)CCC2)n1,-3.0,-4.3,-1.7,5.9,3.2,·
Cc1cc(-c2ccc(F)cc2)nc2cc(C(N)=O)nn12,21.3,0.4,·,-4.1,-0.5,·
N#C/C(=C1\CCCN1)c1nc2ccccc2c(=O)[nH]1,-8.7,7.7,·,-1.1,4.5,2.5
O=C(Nc1ccc(F)cc1)C(c1ccncc1)N1CCN(c2cccc(C(F)(F)F)n2)CC1 (stereo not given),·,·,-3.8,·,·,·
COc1ccc(CCNC(=O)COC(=O)c2cc(OC)c(OC)cc2OC)cc1,-17.4,0.6,-1.2,-4.8,-1.2,·
C=C[C@@H]1c2ccccc2N(S(=O)(=O)c2ccc(C)cc2)[C@H](c2ccccc2C(F)(F)F)C1(C#N)C#N,13.3,-2.7,-7.5,-25.1,-10.7,-13.8
c1ccc(-c2cc3cc4c(cc3cn2)OCO4)cc1,3.0,-6.3,63.3*,27.4,-10.6,30.2
CC12CCC(C(=O)NCCc3ccccc3)(OC1=O)C2(C)C (stereo not given),-10.7,51.9*,-3.1,-0.7,-1.7,·
SMILES,PfHsp90 set2,Vif imaging,Wnt bcat act,MITF act,N-glyco inh,esBAF inh
CNC(=O)c1cn(-c2ccccc2)c(=O)c2ccccc12,-4.3,28.4,-3.8,·,2.9,-2.1
CCCCCCCCC/C(=N\O)c1ccccn1,111.2*,·,·,43.8,-6.8,0.4
S=C(NCCC1=CCCCC1)Nc1ccc(Cl)cc1,25.2,-17.8,10.5,53.7,-2.0,64.4*
O=C(Nc1ccc(-c2nc3ccc(NC(=O)c4cccs4)cc3[nH]2)cc1)c1cccs1,-16.6,79.5*,·,-77.2,-7.9,·
Cc1nn(C)cc1/C=N/n1nnnc1N,3.5,-3.3,-4.2,15.5,3.1,12.1
Cc1cc(C(=O)COC(=O)c2ccc(O)cc2)c(C)n1-c1ccccc1F,-20.8,-0.9,-0.9,10.3,-15.7,·
Cc1ccc2oc(Nc3nc(C)c(C)c(C)n3)nc2c1,0.5,-6.9,40.9*,·,-2.8,·
CC(NC(=O)c1ccc(Br)s1)C1CCCO1 (stereo not given),19.6,-4.7,-0.9,10.9,0.5,·
COc1ccccc1N1C(=O)CCC1(C#N)c1ccccc1 (stereo not given),20.1,68.6*,1.1,·,2.7,-5.2
Cc1ccc(OCc2nc(-c3ccc(Cl)cc3)n[nH]2)cc1,·,0.1,2.9,15.1,2.0,4.0
COc1ccc2oc(C(=O)OCC(=O)N3CCCCC3C)c(C)c2c1 (stereo not given),-13.3,0.5,12.9,53.7,2.3,24.6
Cc1ccnc(N/C=C/C(=O)c2ccc(Br)cc2)c1,-21.0,-9.2,38.8*,71.8,-15.0,-4.0
NC(=O)C1CCN(c2nc(-c3ccc(Br)cc3)cs2)CC1,-77.0,0.0,14.6,11.4,3.2,·
COc1ccc(-c2csc(-c3ccccc3)n2)c(OC)c1,-7.3,4.1,13.2,86.3*,-8.5,·
CC(C)C[C@@H](CSc1ccccc1)N1CCN(CC(C)C)CCC1=O,5.4,0.7,43.2*,103.5*,-1.8,49.5*
CCN(CC)c1ncnc2sc(C(=O)N3CCN(c4ccc(OC)cc4)CC3)c(C)c12,-16.7,9.4,-2.3,·,-0.4,-5.0
CC1(Cc2cc(Cl)ccc2C(F)(F)F)C(=O)Nc2ccc(S(=O)(=O)NC3CCCCC3)cc21 (stereo not given),·,70.1*,-2.3,·,-6.1,4.4
Cc1ccc(-c2nc3cnccn3c2Nc2ccccc2)o1,0.4,·,6.5,·,-4.8,44.5*
COc1ccc(-c2nc(NC3=NCCCCC3)sc2C)cc1,-2.5,-0.9,-20.3,8.9,-1.9,·
COc1ccc(-c2cc(C(=O)Nc3ccccc3F)on2)cc1,-8.4,11.4,11.1,95.0*,-2.3,·
c1ccc(SCc2nc(-c3ccccn3)no2)cc1,-9.4,-3.8,·,82.6*,-3.1,25.6
Cc1ccc(S(=O)(=O)Nc2ccc3c(c2)CC(=O)N([C@@H](C)CO)C[C@H](C)[C@H](CN(C)C)O3)cc1,·,·,·,·,·,-0.4
O=C1N/C(=N/O)S/C1=C/c1cccc([N+](=O)[O-])c1,-5.3,8.9,52.1*,5.7,3.6,6.7
COc1ccc(C(=O)NC2CC3CCCC(C2)N3Cc2ccccc2)cc1OC (stereo not given),8.8,52.1*,1.1,0.0,1.2,-0.4
CCc1ccc(OCc2ccc(C(=O)NCc3ccccn3)o2)cc1,7.2,13.6,·,21.0,4.2,45.9*
SMILES,PfHsp90 set2,Vif imaging,Wnt bcat act,MITF act,N-glyco inh,esBAF inh
Cc1c(C(=O)NCc2ccccn2)oc2ccc(Br)cc12,4.1,-8.9,12.1,96.7*,-0.6,53.8*
CCCC(=O)NC(C)c1nc2ccccc2[nH]1 (stereo not given),-3.7,6.4,0.0,·,0.4,5.4
OCC1CCCN(C(=S)Nc2ccc(Oc3ccccc3)cc2)C1 (stereo not given),-3.0,-14.7,8.7,53.3,1.1,82.1*
NC(=O)N=Nc1c2[nH]c3ccccc3nc-2c2ccccc12,67.9,-7.0,1.2,·,94.2*,·
O=c1ccccn1CCOc1ccc(Cl)cc1,7.1,-4.8,2.1,12.7,-0.6,2.8
CSc1nc(N)nc(SCC(=O)c2ccc(C)cc2)c1C#N,5.6,3.9,·,53.6,-3.0,60.8*
